The source of these data is PubChem BioAssay (NCATS).

In experiment [1] the target is Cellular tumor antigen p53 (Homo sapiens) (UniProt P04637). Nature of the experiment: Primary qHTS for small molecule compounds that upregulate eGFP-tagged delta133p53alpha (in N-terminal) cells. (AID 2060322). Further: nearly all actives have a fitted effect of over 75% in size. Further: potency means the concentration at half of the fitted maximal effect.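 On activation: cells pre-induced with doxycycline then dosed without doxycycline; series mostly up to about 56 µM; 0% = DMSO vehicle and 100% = reference activator.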 As to conditions: NCI-H358 eGFP-delta133p53alpha fluorescence, 24 h; activation: hits give high values. The gist of the method: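 NCI-H358 cells pre-induced 24 h with 10 ng/ml doxycycline for eGFP-delta133p53alpha, plated dox-free and exposed 24 h at 37C to titrated compounds. Fixed, Hoechst-stained; gated GFP peak intensity by laser scanning cytometry, normalized to DMSO (0%) and 57.5 uM 5-azacytidine (100%).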

For experiment [2], the target named is Aldehyde dehydrogenase, mitochondrial (Homo sapiens) (UniProt P05091). As to the kind of experiment: qHTS for Inhibitors of the Aldehyde Dehydrogenase Family (ALDH2) Primary screen (AID 2061308).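 Further: plate controls were vehicle for no effect and reference inhibitor for full effect; nearly all actives have a fitted effect of over 55% in size.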
Experiment [3] addresses Retinaldehyde dehydrogenase 3 (Homo sapiens) (UniProt P47895). As to the kind of experiment: qHTS for Inhibitors of the Aldehyde Dehydrogenase Family (ALDH1A3) Primary screen (AID 2061315).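 Further: plate controls were DMSO vehicle for no effect and reference inhibitor for full effect.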 On the technique in general: qHTS replaces the single test concentration by a dilution series.
Experiment [4] is described as follows: BET inhibitor-based combinations targeting novel dependencies in MECOM-rearranged (r) AML: SET-2 cell line (AID 2202231). Further: nearly all actives have a fitted effect of over 35% in size. Further: potency means the concentration at half of the fitted maximal effect.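 On viability: plate controls were DMSO treated cells for no effect and wells without cells for full effect.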 As to conditions: SET-2 AML cells viability, CellTiter-Glo luminescence, 48 h; viability: hits give low values, concentration not given here. The gist of the method:
(§1)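 Luminescent ATP readout (CellTiter-Glo) after 48 hr drug exposure gives viability. Curves span 11 concentrations and are normalized to DMSO and empty wells. Activity is reported as area under the curve and its Z-transform within each cell line.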
On the technique in general: ATP-based viability assays read luminescence as a measure of living cells.

A short description of experiment [5]: BET inhibitor-based combinations targeting novel dependencies in MECOM-rearranged (r) AML: OCI-AML3 cell line (AID 2202232). Further: nearly all actives have a fitted effect of over 35% in size. Further: potency means the concentration at half of the fitted maximal effect. The following applies: Potency: OCI-AML3 viability. The gist of the method:
as §1

Experiment [6] in a line: BET inhibitor-based combinations targeting novel dependencies in MECOM-rearranged (r) AML: MV-4-11 cell line (AID 2202233). Further: nearly all actives have a fitted effect of over 45% in size. Further: potency means the concentration at half of the fitted maximal effect. The gist of the method:
(§2)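 Luminescent ATP readout (CellTiter-Glo, 15 min at room temperature) after 48 hr drug exposure gave viability. Dose-response curves, normalized to DMSO and empty-well controls, were summarized as area under the curve and its mean-centred Z-score.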

Experiment [7] can be described thus: BET inhibitor-based combinations targeting novel dependencies in MECOM-rearranged (r) AML: HNT-34 cell line (AID 2202234). Further: nearly all actives have a fitted effect of over 35% in size. Further: potency means the concentration at half of the fitted maximal effect. In outline:
as §2

Experiment [8] is described as follows: BET inhibitor-based combinations targeting novel dependencies in MECOM-rearranged (r) AML: UCSD-AML1 cell line (AID 2202235). Further: nearly all actives have a fitted effect of over 40% in size. Further: potency means the concentration at half of the fitted maximal effect. In outline:
as §2

Experiment [9] is described as follows: BET inhibitor-based combinations targeting novel dependencies in MECOM-rearranged (r) AML: AML-191 cell line (AID 2202236; further: nearly all actives have a fitted effect of over 35% in size; further: potency means the concentration at half of the fitted maximal effect). In outline: as §1
The nature of experiment [10]: BET inhibitor-based combinations targeting novel dependencies in MECOM-rearranged (r) AML: AML-194 cell line (AID 2202237; further: nearly all actives have a fitted effect of over 40% in size; further: potency means the concentration at half of the fitted maximal effect). In outline:
as §1

Each structure is given as a SMILES string. Values joined by “and” are separate entries in the source; they are usually repeats but may differ in a detail not shown here. Identical values can stand only once. Inconclusive results are not listed. A number with no mark means an inactive call. Active and inactive are the calls of the source. The call rests on the fitted dose curve; in most records, active means well fitted curve in the direction sought with a large enough effect; inconclusive means small, poorly fitted or top-dose-only effect, or another doubt; inactive means no such curve, though single readings can be large; an effect the other way counts as inactive or inconclusive.

Cellular tumor antigen p53 (Homo sapiens), sequence (P04637 whole entry, looked up): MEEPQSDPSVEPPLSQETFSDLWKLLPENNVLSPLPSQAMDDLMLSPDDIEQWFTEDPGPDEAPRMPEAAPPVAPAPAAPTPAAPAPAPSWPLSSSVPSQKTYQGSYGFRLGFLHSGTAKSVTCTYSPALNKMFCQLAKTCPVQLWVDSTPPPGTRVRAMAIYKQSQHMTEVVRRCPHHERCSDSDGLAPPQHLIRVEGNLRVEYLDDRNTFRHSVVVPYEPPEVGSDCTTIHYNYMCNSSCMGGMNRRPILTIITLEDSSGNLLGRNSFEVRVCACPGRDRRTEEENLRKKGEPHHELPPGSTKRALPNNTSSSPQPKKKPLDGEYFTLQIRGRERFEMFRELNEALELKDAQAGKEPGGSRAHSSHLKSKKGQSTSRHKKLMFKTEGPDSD

For the compound `CO[C@@H]1COCC[C@@H]1N[C@@H]1CC[C@@](C(=O)N2CCc3ncc(C(F)(F)F)cc3C2)(C(C)C)C1`, the activation in [1] is -7.67% and -27.6%. Further, the Potency result in experiment [2], in experiment [3], in experiment [5], in experiment [6], in [7] and in [8] was “inactive” in each case. For the same compound, the Potency result in experiment [9] and in experiment [10] was “inactive” throughout. The viability in experiment [4] was 122%.
As to `C=CC(=O)Nc1cccc(Nc2nc(Nc3ccc(OCCOC)cc3)ncc2F)c1`, the Potency in [1] was 9.53 µM (active); in experiment [4], 16.6 µM (active); in experiment [5] it was 14.8 µM (active); in experiment [6], 1480 nM (active); in [7], 1.86 µM (active); in [8] it was 8330 nM (active). Further, the Potency is 8.33 µM (active) in experiment [9] and 9.34 µM (active) in experiment [10]. The Potency result in [2] and in experiment [3] was “inactive” in each case.
As for `CS(=O)(=O)c1ccc(Oc2cc(F)cc(C#N)c2)c2c1[C@H](O)C(F)(F)C2`, the activation in experiment [1] is -20.7%. The Potency entry in experiment [2], in experiment [3], in [5], in experiment [6], in experiment [7] and in experiment [8] was “inactive” each time. In addition, the Potency entry in experiment [9] and in [10] was “inactive” throughout. Besides, in [4], the viability was 103%.
Take `O=C(Nc1ccnc(NC(=O)C2CC2)c1)c1c(Cl)cccc1Cl`: the Potency in [1] was 12 µM (active); in [4] it was 7.42 µM (active); in [5], 7.42 µM (active); in [6], 4680 nM (active); in [7] it was 4.17 µM (active); in experiment [8] it was 3320 nM (active). In addition, the Potency in experiment [9] is 5.25 µM (active); in experiment [10], 7.42 µM (active). Also, the Potency entry in experiment [2] and in experiment [3] was “inactive” in each case.
For `O=C(O)[C@H](CC(=O)N1C[C@H]2CCCC[C@H]2C1)Cc1ccccc1`, in experiment [1], the activation was 38.3%. Moreover, the Potency entry in [2], in [3], in experiment [5], in experiment [6], in [7] and in experiment [8] was “inactive” in each case. Further, the Potency entry in experiment [9] and in [10] was “inactive” each time. Moreover, the viability in experiment [4] was 105%.
`Nc1ccn(C2CO[C@H](CO)O2)c(=O)n1` (stereo not given in full): in experiment [1], the activation was -4.75%. The Potency result in experiment [2], in experiment [3], in experiment [5], in [6], in experiment [7] and in experiment [8] was “inactive” each time. The Potency result in experiment [9] and in [10] was “inactive” each time. For the same compound, the viability in experiment [4] was 113%.
In the case of `Cc1cnc(-c2cc(N3CCN(C(=O)CCS(C)(=O)=O)CC3)ncc2Cl)c(C)c1`, the activation in [1] was 20.4% and -10.5%. For the same compound, the Potency result in [2], in [3], in experiment [5], in experiment [6], in experiment [7] and in experiment [8] was “inactive” in each case. In addition, the Potency entry in [9] and in experiment [10] was “inactive” throughout. The viability in [4] is 112%.
Turning to `CS(=O)(=O)N1CCC(NC(=O)c2[nH]ncc2NC(=O)c2c(Cl)cccc2Cl)CC1`, the Potency in [1] is 3.01 µM (active); in experiment [4] it was 2.35 µM (active); in experiment [5] it was 1.48 µM (active); in experiment [6], 590 nM (active); in experiment [7] it was 2.09 µM (active); in [8], 1480 nM (active). Moreover, the Potency was 1.18 µM (active) in experiment [9] and 1.86 µM (active) in experiment [10]. Moreover, the Potency result in [2] and in experiment [3] was “inactive” each time.
Regarding `COc1cc2c(Nc3ccc(Cl)c(Cl)c3F)ncnc2cc1OCC1C[C@@H]2CN(C)C[C@@H]2C1` (stereo not given in full), the Potency in [1] was 13.5 µM (active) and 19.3 µM (active); in [4], 23.5 µM (active) and 20.9 µM (active); in [5], 18.6 µM (active) and 13.2 µM (active); in experiment [6], 5.9 µM (active) and 5.25 µM (active); in [7] it was 1.05 µM (active) and 1.18 µM (active); in [8], 9340 nM (active). Moreover, the Potency in experiment [9] is 14.8 µM (active) and 10.5 µM (active); in experiment [10] it was 13.2 µM (active) and 10.5 µM (active). The Potency entry in experiment [2] and in experiment [3] was “inactive” throughout.
As for `Cc1sc2c(c1C)C(c1ccc(Cl)cc1)=N[C@@H](CC(=O)Nc1ccc(OCCOCCOCCOCCNc3cccc4c3C(=O)N(C3CCC(=O)NC3=O)C4=O)cc1)c1nnc(C)n1-2` (stereo not given in full), the activation in experiment [1] is 59%. The Potency result in experiment [2] and in experiment [3] was “inactive” throughout. Also, the Potency in experiment [4] is 1.05 µM (active); in experiment [5], 0.0332 µM (active); in experiment [6] it was 41.7 nM (active); in [7] it was 0.0148 µM (active); in [8], 20.9 nM (active); in experiment [9], 0.0833 µM (active). For the same compound, in experiment [10], the Potency is 0.0525 µM (active).
`CN1CCN(C2CCN(C(=O)Nc3cc(Oc4ccc(NC(=O)C5(C(=O)Nc6ccc(F)cc6)CC5)c(F)c4)ccn3)CC2)CC1`: the Potency is 26.9 µM (active) in experiment [1]; 20.9 µM (active) in experiment [4]; 23.5 µM (active) in experiment [5]; 296 nM (active) in experiment [6]; 3.72 µM (active) in experiment [7]; 7420 nM (active) in experiment [8]. For the same compound, the results for the Potency in [9] and in experiment [10] were 18.6 µM (active) and 11.8 µM (active), respectively. Moreover, the Potency result in [2] and in experiment [3] was “inactive” in each case.
Turning to `CCNC(=O)C#Cc1ccc2c(C(=Nc3ccc(CN(C)C)cc3)c3ccccc3)c(O)[nH]c2c1`, the Potency in experiment [1] was 13.1 µM (active); in experiment [4], 12.9 µM (active); in experiment [5] it was 0.144 µM (active); in [6], 64.5 nM (active); in experiment [7], 0.091 µM (active); in [8] it was 574 nM (active). Moreover, the results for the Potency in experiment [9] and in experiment [10] were 0.204 µM (active) and 0.162 µM (active), respectively. For the same compound, the Potency entry in [2] and in experiment [3] was “inactive” throughout.
On to `O=C1NC(=O)C(c2cnc3ccccn23)=C1c1cn2c3c(cc(F)cc13)CN(C(=O)N1CCCCC1)CC2`, for which the Potency in experiment [1] is 30.1 µM (active); in [4] it was 0.0417 µM (active); in experiment [5], 2.95 µM (active); in [6], 186 nM (active); in experiment [7] it was 0.0661 µM (active); in experiment [8] it was 1660 nM (active). The Potency in experiment [9] was 0.662 µM (active); in experiment [10] it was 3.72 µM (active). The Potency entry in [2] and in [3] was “inactive” in each case.
Regarding `CN(C)C/C=C/C(=O)Nc1ccc(C(=O)Nc2cccc(Nc3ncc(Cl)c(-c4c[nH]c5ccccc45)n3)c2)cc1`, the Potency in [1] was 269 nM (active) and 343 nM (active); in [4] it was 0.662 µM (active); in experiment [5] it was 0.0833 µM (active); in [6], 46.8 nM (active); in experiment [7], 0.118 µM (active); in experiment [8] it was 132 nM (active). In addition, the Potency was 0.235 µM (active) in experiment [9] and 0.296 µM (active) in [10]. Also, the Potency entry in [2] and in experiment [3] was “inactive” throughout.

The viability is a read-out of living cells in per cent, often relative to untreated cells.
